Source: PubChem BioAssay (NCI)
Compounds without any hit were thinned out: in the full panel of roughly 79,000, 15% have a hit. Calls of active or inactive are those of the source. No stated cut-off is given here; in the data, active means growth inhibition above about 70%; inactive means the rest.

Experiments:
[1] = NCI Yeast Anticancer Drug Screen. Data for the mlh1 strain (AID 171);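 further: 0% = growth of vehicle-treated control cultures of the same strain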; settings: S. cerevisiae mlh1 strain growth inhibition, stronger effect = higher value
How it was run: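 Here the genetically defined yeast mutant is grown with each compound, and the extent to which its growth falls below that of vehicle-exposed cells is reported.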

[2] = NCI Yeast Anticancer Drug Screen. Data for the sgs1 strain (AID 173);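 further: 0% = growth of vehicle-only control cultures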; settings: S. cerevisiae sgs1 mutant, stronger effect = higher value
How it was run: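 Relative growth inhibition, referenced to vehicle, was determined in a yeast strain with a defined alteration affecting DNA damage repair or cell cycle control after compound exposure.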

[3] = NCI Yeast Anticancer Drug Screen. Data for the mlh1 rad18 strain (AID 175); settings: S. cerevisiae mlh1 rad18 strain growth inhibition, stronger effect = higher value
How it was run: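 In this whole-cell yeast screen, a strain with altered DNA damage repair is challenged with compound, and its growth is measured against matched vehicle-treated controls.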

[4] = NCI Yeast Anticancer Drug Screen. Data for the rad18 strain (AID 177); settings: S. cerevisiae rad18 mutant growth inhibition, stronger effect = higher value
How it was run: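 Screen uses a yeast strain with a defined lesion in DNA damage repair; compound effect is read as loss of growth compared to untreated vehicle cultures.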

[5] = NCI Yeast Anticancer Drug Screen. Data for the rad52 strain (AID 147);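 further: 0% = growth of vehicle-treated control cultures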; settings: S. cerevisiae rad52 mutant growth inhibition, stronger effect = higher value
How it was run: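 Measured: yeast growth inhibition. System: strain with a defined DNA damage repair alteration. Reference: vehicle-treated control cultures.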

[6] = NCI Yeast Anticancer Drug Screen. Data for the wt1 strain (AID 149);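 further: 0% = growth of vehicle-treated wt1 cultures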; settings: S. cerevisiae wt1 strain (SPY 50644) growth inhibition, stronger effect = higher value
How it was run: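 wt1 yeast, compound-treated; % growth inhibition vs vehicle control.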

[7] = NCI Yeast Anticancer Drug Screen. Data for the rad50EPP+ strain (AID 151);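 further: 0% = growth of vehicle-treated control cultures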; settings: S. cerevisiae rad50 mutant strain, stronger effect = higher value
How it was run: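 One strain with a rad50 alteration (rad50EPP+) was compound-treated, its growth then compared to that of vehicle controls.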

[8] = NCI Yeast Anticancer Drug Screen. Data for the rad50 strain (AID 155);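 further: 0% = growth of vehicle-only cultures of the same strain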; settings: S. cerevisiae rad50 strain growth inhibition, stronger effect = higher value
How it was run: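 Genetically altered yeast (DNA repair pathway); compound treatment; growth inhibition vs vehicle ctrl.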

[9] = NCI Yeast Anticancer Drug Screen. Data for the mec2-1 strain (AID 157); settings: S. cerevisiae mec2-1 strain, stronger effect = higher value
How it was run: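 Test agents were screened against the mec2-1 yeast strain, with defined DNA repair or cell cycle alteration. Growth was scored as inhibition against vehicle-only controls.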

[10] = NCI Yeast Anticancer Drug Screen. Data for the rad14 strain (AID 159);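 further: 0% = growth of vehicle-treated control cultures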; settings: S. cerevisiae rad14 strain growth inhibition, stronger effect = higher value
How it was run: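 Test compounds were applied to a repair-deficient yeast strain. Its growth was then compared with that of cultures given vehicle alone, and inhibition was expressed relative to those controls.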

[11] = NCI Yeast Anticancer Drug Screen. Data for the sgs1 mgt1 strain (AID 161);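 further: 0% = growth of cultures given vehicle only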; settings: S. cerevisiae sgs1 mgt1 strain, stronger effect = higher value
How it was run: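 Inhibition of yeast growth, normalised to vehicle-treated controls, is reported for a strain bearing genetic alterations in DNA damage repair.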

[12] = NCI Yeast Anticancer Drug Screen. Data for the CLN2oe strain (AID 163);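 further: 0% = growth of vehicle-only control cultures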; settings: S. cerevisiae CLN2oe strain, stronger effect = higher value
How it was run: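 Here, growth inhibition in a cell-cycle-altered yeast strain after compound exposure was quantified against vehicle control growth.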

[13] = NCI Yeast Anticancer Drug Screen. Data for the cln2 rad14 strain (AID 165);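 further: 0% = growth equal to vehicle treated cultures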; settings: S. cerevisiae cln2 rad14 strain, stronger effect = higher value
How it was run: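 Growth of compound-exposed yeast (cln2 rad14 genotype) measured and expressed as inhibition relative to vehicle.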

[14] = NCI Yeast Anticancer Drug Screen. Data for the bub3 strain (AID 167); settings: S. cerevisiae bub3 mutant strain, stronger effect = higher value
How it was run: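 Yeast carrying a defined mutation is treated with each compound, and growth is compared with that of vehicle-exposed cells to give inhibition.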

[15] = NCI Yeast Anticancer Drug Screen. Data for the wt2 strain (AID 169);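 further: 0% = growth of vehicle-treated yeast cultures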; settings: S. cerevisiae wt2 strain growth inhibition, stronger effect = higher value
How it was run: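 Genetically defined yeast strains from a DNA-repair/cell-cycle panel were used. Compound-exposed yeast growth was measured, and the inhibition was calculated relative to vehicle treatment.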

[16] = at 5.0 µM (retest, dose inferred, filed as 0.5)
[17] = at 50.0 µM (retest, dose inferred, filed as 5.0)

Measured: growth inhibition

CC(C)(O)c1ccccc1C(c1ccccc1)c1ccccc1
inactive: [1]; at 1.2 µM -3% | [1]; at 3.7 µM -3% | [1]; at 11.0 µM -2% | [1]; at 33.0 µM 0% | [1]; at 100.0 µM 9% | [2]; at 1.2 µM -6% | [2]; at 3.7 µM 20% | [2]; at 11.0 µM -14% | [2]; at 33.0 µM -5% | [2]; at 100.0 µM 1% | [3]; [16] 59% | [3]; at 50.0 µM 10.9% | [4]; at 1.2 µM -2% | [4]; at 3.7 µM 1% | [4]; at 11.0 µM 1% | [4]; at 33.0 µM 3% | [4]; at 100.0 µM 15%
active: [3]; [17] 92%

COc1ccc(/C=C(\NC(=O)c2ccccc2)C(=O)NN(C)c2ccnc3cc(Cl)ccc23)cc1OC
inactive: [5]; at 1.2 µM 3% | [5]; at 3.7 µM 1% | [5]; at 11.0 µM 12% | [5]; at 33.0 µM 5% | [5]; at 100.0 µM 27% | [6]; at 1.2 µM -41% | [6]; at 3.7 µM 0% | [6]; at 11.0 µM 3% | [6]; at 33.0 µM 11% | [6]; at 100.0 µM 15% | [7]; at 1.2 µM 4% | [7]; at 3.7 µM 20% | [8]; at 1.2 µM -1% | [8]; at 3.7 µM 7% | [8]; [16] 0% | [8]; at 11.0 µM 19% | [8]; at 33.0 µM 30% | [8]; [17] 30% | [8]; at 100.0 µM 36% | [9]; at 1.2 µM -2% | [9]; at 3.7 µM -3% | [9]; [16] -12% | [9]; at 11.0 µM 0% | [9]; at 33.0 µM 11% | [9]; [17] -14% | [9]; at 50.0 µM 28.6% | [9]; at 100.0 µM 10% | [10]; at 1.2 µM 2% | [10]; at 3.7 µM 5% | [10]; at 11.0 µM 8% | [10]; at 33.0 µM 8% | [10]; at 100.0 µM 6% | [11]; [16] -6% | [11]; [17] -6% | [12]; at 1.2 µM -2% | [12]; at 3.7 µM 6% | [12]; at 11.0 µM 38% | [12]; at 33.0 µM 48% | [12]; at 100.0 µM 58% | [13]; [16] 28% | [13]; [17] 5% | [13]; at 50.0 µM 55.4% | [14]; at 1.2 µM -4% | [14]; at 3.7 µM -4% | [14]; [16] 9% | [14]; at 11.0 µM 22% | [14]; at 33.0 µM 32% | [14]; [17] 49% | [14]; at 100.0 µM 50% | [15]; at 1.2 µM -1% | [15]; at 3.7 µM 4% | [15]; at 11.0 µM 31% | [15]; at 33.0 µM 36% | [15]; at 100.0 µM 27% | [1]; at 1.2 µM -2% | [1]; at 3.7 µM 1% | [1]; at 11.0 µM 6% | [1]; at 33.0 µM 15% | [1]; at 100.0 µM 25% | [2]; at 1.2 µM 0% | [2]; at 3.7 µM 3% | [2]; at 11.0 µM 7% | [2]; at 33.0 µM 21% | [2]; at 100.0 µM 31% | [3]; [16] 0% | [3]; [17] 1% | [4]; at 1.2 µM 2% | [4]; at 3.7 µM 5% | [4]; at 11.0 µM 11% | [4]; at 33.0 µM 41% | [4]; at 100.0 µM 50%
active: [7]; at 11.0 µM 78% | [7]; at 33.0 µM 90% | [7]; at 100.0 µM 78% | [8]; at 50.0 µM 86.5% | [11]; at 50.0 µM 73.1% | [14]; at 50.0 µM 90.2% | [3]; at 50.0 µM 87.1%

O=S(=O)(N/N=C/c1cccc(Cl)c1)c1ccccc1
inactive: [5]; at 1.2 µM -4% | [5]; at 3.7 µM -3% | [5]; at 11.0 µM 8% | [6]; at 1.2 µM 0% | [6]; at 3.7 µM 4% | [6]; at 11.0 µM 3% | [6]; at 33.0 µM 65% | [7]; at 1.2 µM 4% | [7]; at 3.7 µM 8% | [7]; at 11.0 µM 18% | [7]; at 33.0 µM 18% | [7]; at 100.0 µM 25% | [8]; at 1.2 µM -1% | [8]; at 3.7 µM -1% | [8]; [16] -14% | [8]; at 11.0 µM 7% | [9]; at 1.2 µM -3% | [9]; at 3.7 µM 4% | [9]; [16] -18% | [9]; at 11.0 µM 13% | [9]; at 33.0 µM 54% | [9]; [17] 66% | [9]; at 50.0 µM 55.5% | [10]; at 1.2 µM -7% | [10]; at 3.7 µM -6% | [10]; at 11.0 µM -1% | [11]; [16] -1% | [11]; at 50.0 µM 63.7% | [12]; at 1.2 µM -10% | [12]; at 3.7 µM -7% | [12]; at 11.0 µM 27% | [13]; [16] 20% | [13]; at 50.0 µM 67.4% | [14]; at 1.2 µM 1% | [14]; at 3.7 µM 1% | [14]; [16] -12% | [14]; at 11.0 µM 11% | [14]; at 50.0 µM 63.3% | [15]; at 1.2 µM -4% | [15]; at 3.7 µM -4% | [15]; at 11.0 µM 0% | [2]; at 1.2 µM 1% | [2]; at 3.7 µM 4% | [2]; at 11.0 µM 18% | [4]; at 1.2 µM -3% | [4]; at 3.7 µM 1% | [4]; at 11.0 µM 29%
active: [5]; at 33.0 µM 88% | [5]; at 100.0 µM 99% | [6]; at 100.0 µM 99% | [8]; at 33.0 µM 87% | [8]; [17] 92% | [8]; at 50.0 µM 89.9% | [8]; at 100.0 µM 98% | [9]; at 100.0 µM 91% | [10]; at 33.0 µM 73% | [10]; at 100.0 µM 99% | [11]; [17] 86% | [12]; at 33.0 µM 84% | [12]; at 100.0 µM 82% | [13]; [17] 89% | [14]; at 33.0 µM 79% | [14]; [17] 88% | [14]; at 100.0 µM 98% | [15]; at 33.0 µM 86% | [15]; at 100.0 µM 99% | [2]; at 33.0 µM 77% | [2]; at 100.0 µM 99% | [4]; at 33.0 µM 86% | [4]; at 100.0 µM 99%
